For ten compounds, activity change, negative = inhibition results are on record in PubChem BioAssay AID504810 (National Center for Advancing Translational Sciences (NCATS), 2011).

Molecules are shown by their SMILES. About 670 (0.2%) of roughly 330,000 compounds were called active. The sample as a whole holds a higher share of actives than the screen did. Values without a mark were called inactive.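 How the source made its calls: active means activity change below a set negative limit, meaning inhibition stronger than a set level (cut at about -70% in these data); inconclusive means activity change between two set negative limits; inactive means the rest.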
On the % scale 0 is the no-effect control and ±100 the full control effect.

Thyrotropin receptor (Homo sapiens), sequence (P16473 whole entry, looked up): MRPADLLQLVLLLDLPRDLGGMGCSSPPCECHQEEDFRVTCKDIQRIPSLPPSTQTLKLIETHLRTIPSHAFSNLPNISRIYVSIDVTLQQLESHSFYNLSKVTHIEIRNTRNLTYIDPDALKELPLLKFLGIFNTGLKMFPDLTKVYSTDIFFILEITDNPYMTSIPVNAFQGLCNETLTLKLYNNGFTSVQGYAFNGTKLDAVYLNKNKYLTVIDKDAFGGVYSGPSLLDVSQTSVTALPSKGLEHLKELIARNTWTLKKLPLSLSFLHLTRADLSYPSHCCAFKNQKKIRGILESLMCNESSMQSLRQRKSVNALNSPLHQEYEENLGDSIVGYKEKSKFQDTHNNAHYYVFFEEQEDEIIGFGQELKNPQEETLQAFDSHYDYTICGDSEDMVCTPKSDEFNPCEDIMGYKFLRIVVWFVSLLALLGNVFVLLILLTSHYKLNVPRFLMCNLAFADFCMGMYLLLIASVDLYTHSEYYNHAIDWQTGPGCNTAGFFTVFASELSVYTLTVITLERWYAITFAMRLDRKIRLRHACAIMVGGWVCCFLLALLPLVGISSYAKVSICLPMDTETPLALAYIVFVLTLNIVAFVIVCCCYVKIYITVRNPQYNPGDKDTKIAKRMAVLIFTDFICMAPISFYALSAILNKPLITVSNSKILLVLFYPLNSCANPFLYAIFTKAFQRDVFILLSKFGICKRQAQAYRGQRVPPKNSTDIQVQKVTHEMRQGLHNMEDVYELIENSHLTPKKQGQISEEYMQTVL

This experiment has as its target Thyrotropin receptor (Homo sapiens) (UniProt P16473). The experiment is described as follows: Antagonists of the Thyroid Stimulating Hormone Receptor: HTS campaign. The conditions noted are these: TSHR-expressing cells, TSH-stimulated cAMP HTRF, 2 h; at 11.5 µM; stronger effect = lower value. The source says:
The thyroid-stimulating hormone receptor (TSHR) is a member of the 7 trans-membrane-spanning receptor (7TMR) family of cell surface receptors. TSHR-mediated hyperthyroidism is important in thyroid pathology. The development of small molecule antagonists of TSHR may lead to therapeutic approaches for TSHR-mediated hyperthyroidism caused by constitutively activating mutations or stimulating auto-antibodies associated with Graves' disease. Graves' disease is the leading cause of hyperthyroidism and is caused by autoantibodies that stimulate TSHR (TsAbs) causing thyroid growth and unregulated overproduction of thyroid hormones and existing treatments have liabilities (agranulocytosis). In addition, TSHRs are known to be expressed in multiple extrathyroidal tissues including bone, brain, kidney, testis, fat and cells of the immune system but the role of the TSHR in these tissues is not clear. Therefore, TSHR antagonists/inverse agonists could be used as probes of extrathyroidal TSHR function. Finally, TSHR inverse agonists, which are a subclass of antagonists that inhibit agonist-independent (or basal or constitutive) TSHR signaling, could be used to inhibit TSH-independent signaling in patients with recurrent or metastatic thyroid cancer who are receiving thyroid hormone to suppress TSH. In collaboration between scientist from the NCGC and the NIDDK, a miniaturized HTRF high-throughput screen was developed. It's a cell based assay, where an anti cAMP antibody contains a fluorescent cryptate tag (excitation 337 nm; emission 620 nm) and the acceptor is cAMP-d2 (excitation 620 nm; emission 665 nm). When antibody and cAMP-d2 interact and are excited by a 337 nm light, a FRET occurs resulting in emission at 665 nm. The assay is competition between cAMP-d2 and cAMP (from the cell lysate). The homogeneous protocol allows for one step dispense after stimulation that is automation friendly. NIH Chemical Genomics Center [NCGC] NIH Molecular Libraries Probe Centers Network [MLPCN] MLPCN Grant: MH090855-01 Assay Submitter (PI): Marvin Gerhengorn
1. 3ul of 200 TSHR freshly harvested cells/well are dispensed into a 1536 TC-treated white solid bottom plate. 2. Through pintool addition, 23nl of compounds and control in 100% DMSO are added to the plate. 3. Then 1ul of EC80 TSH (4nM final) is added to the plate. 4. Assay is incubated at 37 deg C for 2 hours. 5. 2ul of cAMP antibody diluted 1:20 in lysis buffer is added. 6. Immediately following, 2ul of d2 diluted 1:20 in HBSS is added seperately. 7. The assay is incubated for 30 minutes at ambient room temperature. 8. The result is obtained by using a ViewLux read-out with HTRF settings.
On to `CCOC(=O)c1ncn2c1[C@@H]1CCCN1C(=O)c1cc(OC)ccc1-2`, for which the activity change, negative = inhibition was -12.5%.
Turning to `COC(=O)C1=C(c2cccc(OCc3ccccc3)c2)C[C@@H]2CC[C@H]1N2C(=O)NCc1ccc(Br)cc1`, the activity change, negative = inhibition is -5.89%.
Turning to `C[C@]12CCC3C(CC[C@H]4C[C@@H](O)CC[C@]34C)C1C[C@@H](O)[C@H]2O` (stereo not given in full), the activity change, negative = inhibition is 2.4%.
Take `C[C@]12CC[C@H](O)C[C@H]1CC[C@@H]1C2CC[C@]2(C)[C@@H](C3=CC(=O)OC3)[C@@H](O)C[C@]12O` (stereo not given in full): the activity change, negative = inhibition is -81.8% (active).
As for `CC(=O)c1c(O)c(C)c(O)c(Cc2c(O)c3c(c(C(=O)/C=C/c4ccccc4)c2O)OC(C)(C)C=C3)c1O`, the activity change, negative = inhibition was -26.9%.
As for `C[C@]12CCC3C(CC[C@H]4C[C@@H](O)CC[C@]34C)C1CC[C@@H]2O` (stereo not given in full), the activity change, negative = inhibition is 3.15%.
As to `c1ccc2c(c1)[I+]c1ccccc1-2`, the activity change, negative = inhibition was -36.8%.
With `COC(=O)C1=C(c2ccc(F)cc2OCc2ccccc2)C[C@@H]2CC[C@H]1N2C(=O)NCc1ccc(Cl)cc1`, the activity change, negative = inhibition is -10%.
For the compound `COC(=O)C1=C(c2ccc(-c3ccccc3)c(F)c2)C[C@@H]2CC[C@H]1N2C(=O)NCc1ccc(F)cc1`, the activity change, negative = inhibition is -85% (active).
On to `CC(=O)NBr`, for which the activity change, negative = inhibition is -6.86%.
